# Test results published in PubChem BioAssay.
# Values without a mark were called inactive. The source made the active and inactive calls.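 The calls were made as follows, unless noted: active = mean inhibition above 46.5%, the solvent-only control mean plus 3 SD; inactive = the rest.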
# Columns and labels:
# [1] = tested on: transactivating tegument protein VP16 (Human herpesvirus 1); experiment: VP16 transactivation reporter inhibitors, counter-screen for SRC2 inhibitor project, cell-based, luminescence, single concentration (AID 652007; in the data active = inhibition above about 36%); conditions: cell-based VP16 transactivation luciferase reporter, at 8.9 µM, stronger effect = higher value
# [2] = target: Nuclear receptor coactivator 2 (Homo sapiens) (UniProt Q15596); experiment: SRC2 coactivator transcriptional activity inhibitors, confirmation, cell-based, luminescence, HEK293, triplicate (AID 652008); conditions: HEK293 GAL4-SRC2 luciferase reporter, at 8.9 µM, stronger effect = higher value;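 also: 0% = DMSO-treated cells and 100% = Gossypol at 36 µM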
# Chain of Nuclear receptor coactivator 2 (Homo sapiens) (Q15596 whole entry, looked up, the tested form may be a part): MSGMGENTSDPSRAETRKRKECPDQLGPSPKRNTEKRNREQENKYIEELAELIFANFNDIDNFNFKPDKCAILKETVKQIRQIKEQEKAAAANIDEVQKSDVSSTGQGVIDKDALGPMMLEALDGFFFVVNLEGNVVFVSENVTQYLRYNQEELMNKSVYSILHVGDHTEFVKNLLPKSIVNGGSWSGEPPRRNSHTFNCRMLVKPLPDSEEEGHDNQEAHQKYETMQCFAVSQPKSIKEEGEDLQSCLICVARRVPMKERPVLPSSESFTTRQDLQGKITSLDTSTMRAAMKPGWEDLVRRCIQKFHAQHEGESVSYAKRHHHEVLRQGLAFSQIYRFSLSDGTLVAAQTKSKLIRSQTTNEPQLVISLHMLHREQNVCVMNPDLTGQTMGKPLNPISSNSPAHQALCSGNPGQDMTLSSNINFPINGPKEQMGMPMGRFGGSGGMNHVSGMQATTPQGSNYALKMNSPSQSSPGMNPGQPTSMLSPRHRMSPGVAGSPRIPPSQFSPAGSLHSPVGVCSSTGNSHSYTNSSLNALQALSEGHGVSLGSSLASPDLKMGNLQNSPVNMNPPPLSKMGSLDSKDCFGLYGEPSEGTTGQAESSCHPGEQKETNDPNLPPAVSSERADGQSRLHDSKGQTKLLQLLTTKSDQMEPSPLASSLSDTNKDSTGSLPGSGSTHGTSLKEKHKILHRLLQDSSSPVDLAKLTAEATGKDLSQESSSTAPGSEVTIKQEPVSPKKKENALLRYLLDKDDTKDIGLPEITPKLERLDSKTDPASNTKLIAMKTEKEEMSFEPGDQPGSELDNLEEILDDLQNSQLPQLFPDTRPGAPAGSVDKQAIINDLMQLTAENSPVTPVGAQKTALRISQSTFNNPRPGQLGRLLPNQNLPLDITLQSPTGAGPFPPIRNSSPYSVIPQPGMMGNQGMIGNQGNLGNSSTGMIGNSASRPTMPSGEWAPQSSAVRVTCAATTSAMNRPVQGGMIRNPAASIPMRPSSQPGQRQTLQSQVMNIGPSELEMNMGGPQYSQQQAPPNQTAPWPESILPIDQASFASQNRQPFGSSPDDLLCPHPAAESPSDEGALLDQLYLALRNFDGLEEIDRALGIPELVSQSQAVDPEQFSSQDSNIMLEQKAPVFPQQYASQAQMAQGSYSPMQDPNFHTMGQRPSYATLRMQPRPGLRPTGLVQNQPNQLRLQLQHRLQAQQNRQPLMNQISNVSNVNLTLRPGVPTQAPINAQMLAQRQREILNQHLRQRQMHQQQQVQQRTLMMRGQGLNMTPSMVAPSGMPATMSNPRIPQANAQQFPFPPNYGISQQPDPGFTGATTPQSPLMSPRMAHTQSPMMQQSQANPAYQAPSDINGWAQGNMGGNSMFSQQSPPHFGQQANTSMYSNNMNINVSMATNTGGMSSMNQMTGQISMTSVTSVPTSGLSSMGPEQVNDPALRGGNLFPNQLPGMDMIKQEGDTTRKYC
SMILES,inhibition [1],inhibition [2]
CCc1ccc(/C=C2\SC(=S)N(CCC(=O)Nc3cc(C)on3)C2=O)cc1,-41%,16.6%
CC1CCc2nc(NC(=O)c3ccco3)sc2C1 (stereo not drawn),-23.2%,11.1%
CC(c1nccs1)N(C)C(=O)CCc1nnc(-c2ccc(-c3ccccc3)cc2)o1 (stereo not drawn),-11%,30.6%
CC1=CC(C)(C)Nc2ccc(OC(=O)c3ccco3)cc21,-20.4%,31.6%
O=C(CCl)N(Cc1ccccc1)c1ccccc1,26%,48.6% (active)
Cc1cccc(NC(=S)NNc2ncc(C(F)(F)F)cc2Cl)c1,24.3%,11.6%
Cc1ccccc1CS(=O)(=O)c1ccc(C(=O)N2CCOCC2)cc1[N+](=O)[O-],14.6%,24.6%
N#Cc1ccccc1COc1ccc(/C=C/C(=O)O)cc1,57.9% (active),76.8% (active)
Cc1nc2scc(C)n2c(=O)c1S(=O)(=O)Nc1ccc(OC(F)(F)F)cc1,-5.83%,6.78%
COc1ccc(/C=C2\SC(=S)N(CCCC(=O)N3CCOCC3)C2=O)cc1,45.9% (active),35.5%
CC(=O)Nc1cccc(-c2cc(NC(C)=O)c3ncc(-c4ccc(F)cc4)n3c2)c1,12%,2.54%
CC1=CC(C)(C)Nc2ccc(OC(=O)C(C)N3C(=O)c4ccccc4C3=O)cc21 (stereo not drawn),-33.8%,20.7%
CCOC(=O)N1C(=O)[C@@](c2ccc(Cl)cc2)(C(C)C)N1C(=O)OCC,-14%,16.6%
Cc1cccc(Nc2nc(NCc3ccco3)c3ccccc3n2)c1,25.1%,33.9%
CN(C)c1ccc(/C=C2\SC(=O)N(CCc3nnc(N)s3)C2=O)cc1,-23.4%,27.1%
CC(C)CCn1cnc2c(sc3nc4c(cc32)CSC(C)(C)C4)c1=O,-42.3%,-11.9%
CC(C)Cc1nnc(NC(=O)CCC(=O)N2CCN(Cc3ccccc3)CC2)s1,8.01%,17.4%
CCOc1ccc(-c2cc(CCCC(=O)NCCCOC)no2)cc1,38.5% (active),52% (active)
CCN(CC)S(=O)(=O)c1ccc(Cl)c(NC(=O)COc2ccc(OC)cc2[N+](=O)[O-])c1,-24.3%,-28.8%
Cc1nc2cc(-c3ccc(Cl)cc3)nn2c(C)c1CCC(=O)NC(C)c1ccc2c(c1)OCCO2 (stereo not drawn),-10.9%,72.8% (active)
CCn1c(C2CCN(S(=O)(=O)c3ccc(OC)cc3)CC2)n[nH]c1=S,-1.12%,-16.9%
Cc1ccc(Cn2ccc(=O)c(OCc3c(Cl)cccc3Cl)c2C)cc1,11.9%,13.3%
CN1C(=O)C(c2cn(C)c3ccccc23)(c2cn(C)c3ccccc23)c2cc(F)ccc21,11.8%,-37.4%
CCCSc1nnc(Sc2nnnn2-c2ccccc2)s1,7.33%,16.8%
O=C(c1c[nH]c2ccccc12)C(Cl)c1ccccc1 (stereo not drawn),27.7%,33.8%

SMILES,inhibition [1],inhibition [2]
Oc1cccc(C(Nc2nccs2)c2ccc3cccnc3c2O)c1 (stereo not drawn),-15.2%,7.61%
CCCCn1c(CCC)nc([N+](=O)[O-])c1Sc1ccc(Cl)cn1,13.2%,20.7%
NC(=O)c1cc(C(=O)c2ccc(Cl)cc2Cl)c[nH]1,-19.8%,14.3%
CN(C)CCCN(C(=O)CCOc1ccccc1)c1nc2c(F)cccc2s1,-2.69%,20.6%
Cc1ccc2cc(CN(Cc3ccco3)S(=O)(=O)c3c(C)ccc4nsnc34)c(=O)[nH]c2c1,26.5%,14.2%
Cc1ccc(C(=O)Nc2nc3ccccc3[nH]2)cc1,-3.8%,49.1% (active)
Cn1cc(CN2CCN(CCO)CC2)c(-c2ccc(Oc3ccccc3)cc2)n1,-9.32%,7.36%
O=C(CCl)Nc1cccc(S(=O)(=O)NC2=NCCC2)c1,76.2% (active),38.1%
O=C(NC(=S)Nc1cccc2cc(O)ccc12)c1ccccc1Br,2.57%,-14.4%
O=C(NCc1ccc(Cl)c(Cl)c1)c1cc(C2CCCCN2C(=O)CCc2ccccc2)on1 (stereo not drawn),-6.3%,12.6%
COCCn1c(-c2ccc(Br)cc2)csc1=Nc1cccnc1,10.4%,20.4%
O=C(c1ccccc1Nc1ccc(SC(F)F)cc1)N1CCCCCC1,2.12%,4.87%
NC(=O)CC(NC(=O)c1ccc(Br)cc1)c1ccc(N2CCCCCC2)c([N+](=O)[O-])c1 (stereo not drawn),9.13%,23.3%
COC(=O)c1cc(C(=O)OC)cc(S(=O)(=O)Nc2ccc(Cl)c(N)c2)c1,-6.46%,-14.7%
CCOC(=O)C1=CCN(S(=O)(=O)c2ccccc2C)C1c1ccc(Cl)c(Cl)c1 (stereo not drawn),-18.3%,-14%
Cc1ccc(-c2nnc(SCCC(=O)N3CCOCC3)o2)cc1,-40.9%,-16.8%
CCc1cc2c(Sc3nc4ccccc4s3)ncnc2s1,36.6% (active),42.6%
COc1ccc(CN2CCC(C(=O)Nc3ccc(Oc4ccccc4)nc3)CC2)cc1F,16.9%,28.5%
Cc1ccc2c(c1)nnn2C1CCN(CC(=O)N(c2ccccc2)c2ccccc2)CC1,14.5%,33.7%
Oc1ccc(N=Nc2ccc3c(c2)OCCO3)c2ncccc12,-13.1%,13.6%
CSCC[C@H](NC(=O)c1cc([N+](=O)[O-])ccc1Cl)c1nc2ccccc2[nH]1,-0.37%,19%
O=c1[nH]nc(Sc2ncnc3sccc23)n1CCc1ccccc1,14.9%,47.5% (active)
O=C(Nc1ccc2c(c1)OCCO2)c1ccc(Br)c(S(=O)(=O)N2CCOCC2)c1,-39.8%,45.5%
COc1ccc(S(=O)(=O)N2CCC(C(=O)c3ccc4c(c3)OCCO4)CC2)cc1,-0.72%,-0.4%
